Assay results as given in PubChem BioAssay (NCI).
About 83,000 compounds went through this panel and 20% of them were active in at least one assay; those are over-represented in the sample as a whole.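 Growth was measured after 48 h exposure to one concentration of compound in 96-well plates. Values under 10 count as active.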 The source made the active and inactive calls.

Key:
Assay in all cases: NCI-60 one-dose screen, 48 h (100 = growth as untreated, 0 = no growth, -100 = all killed)
Conditions in all cases: 10 µM unless noted
DU-145 prostate = test system: DU-145 prostate
K-562 leukemia = test system: K-562 leukemia
MALME-3M melanoma = test system: MALME-3M melanoma
MDA-MB-231 breast = test system: MDA-MB-231 breast
RXF 393 renal = test system: RXF 393 renal
SF-268 CNS = test system: SF-268 CNS
UACC-257 melanoma = test system: UACC-257 melanoma
M14 melanoma = test system: M14 melanoma
SF-295 CNS = test system: SF-295 CNS
SF-539 CNS = test system: SF-539 CNS

Measured: growth

COc1ccc(-c2cnnn2-c2nonc2-n2cccc2)cc1OC
active: K-562 leukemia 3.29%
inactive: DU-145 prostate 80.9% | MALME-3M melanoma 25.1% | MDA-MB-231 breast 65.7% | RXF 393 renal 75.6% | SF-268 CNS 71.8% | UACC-257 melanoma 79.6% | M14 melanoma 39.9%

Cc1[nH]c2ccc(F)cc2c1CCNC(=O)C1CCN(C(=O)c2ccccc2)C1 (stereo not drawn)
inactive: DU-145 prostate 87.6% [25 µM] | K-562 leukemia 91.9% [25 µM] | MALME-3M melanoma 73.3% [25 µM] | MDA-MB-231 breast 82% [25 µM] | SF-268 CNS 85.1% [25 µM] | SF-295 CNS 96.4% [25 µM] | SF-539 CNS 83% [25 µM] | UACC-257 melanoma 99.6% [25 µM] | M14 melanoma 98.8% [25 µM]

O=C(/C=C/c1ccccc1)c1cccc(O)c1
inactive: DU-145 prostate 56.4% | K-562 leukemia 51.3% | MALME-3M melanoma 101% | RXF 393 renal 107% | SF-268 CNS 85% | SF-295 CNS 96.8% | UACC-257 melanoma 99.5% | M14 melanoma 68.1%

COc1ccc(-c2ccc(-c3ccc(-c4ccc(C(=N)N)cc4)s3)s2)cc1OC
active: K-562 leukemia -50%
inactive: DU-145 prostate 36.4% | MALME-3M melanoma 92.6% | MDA-MB-231 breast 80.2% | SF-268 CNS 87.1% | SF-295 CNS 99.7% | SF-539 CNS 88.9% | UACC-257 melanoma 103% | M14 melanoma 99%

COc1ccc(C2C=C(c3ccc(OC)c(OC)c3)N=C3SC=C(C)N32)c(Br)c1 (stereo not drawn)
inactive: DU-145 prostate 109% | K-562 leukemia 96.5% | MALME-3M melanoma 99% | MDA-MB-231 breast 112% | RXF 393 renal 106% | SF-268 CNS 105% | SF-539 CNS 93.6% | UACC-257 melanoma 117% | M14 melanoma 101%

COc1cc(NCCCCCN)c2ncccc2c1
inactive: DU-145 prostate 119% | K-562 leukemia 102% | MALME-3M melanoma 99% | RXF 393 renal 129% | SF-268 CNS 106% | SF-295 CNS 112% | UACC-257 melanoma 107% | M14 melanoma 96.8%

COc1ccc(Cn2cc3c(c2-c2cc(OC)c(OC)c(OC)c2)CCc2cnoc2-3)cc1
inactive: DU-145 prostate 20.2% | K-562 leukemia 14.6% | MDA-MB-231 breast 14% | RXF 393 renal 17.1% | SF-268 CNS 40.9% | UACC-257 melanoma 67.6%
active: SF-295 CNS 1.12% | SF-539 CNS 2.64% | M14 melanoma 7.62%

C=CCSc1n[nH]c(-c2cccs2)n1
inactive: DU-145 prostate 121% | K-562 leukemia 85.6% | MALME-3M melanoma 110% | MDA-MB-231 breast 121% | SF-268 CNS 111% | SF-295 CNS 106% | SF-539 CNS 98.3% | UACC-257 melanoma 76.4% | M14 melanoma 104%

CCOC(=O)c1ccc2c(c1)c1c(C)c3cccnc3c(C)c1n2C
inactive: DU-145 prostate 52.7% | K-562 leukemia 39.5% | MALME-3M melanoma 68.7% | MDA-MB-231 breast 50.7% | RXF 393 renal 75.6% | SF-268 CNS 50.9% | SF-539 CNS 67% | UACC-257 melanoma 115% | M14 melanoma 53.2%

Fc1ccccc1-c1nc(-c2nc3cc(Cl)c(Cl)cc3[nH]2)c2ccccn12
inactive: DU-145 prostate 51.5% | K-562 leukemia 73.1% | MALME-3M melanoma 34.5% | MDA-MB-231 breast 91.4% | RXF 393 renal 69.2% | SF-268 CNS 77.4% | UACC-257 melanoma 82.2% | M14 melanoma 71%

COc1cc(-c2nn(-c3cccc(NC(=O)Nc4ccc(Cl)c(Cl)c4)c3)cc2-c2ccncc2)ccc1Cl
inactive: DU-145 prostate 20% | SF-268 CNS 17.9% | SF-539 CNS 12.3%
active: K-562 leukemia 3.63% | MALME-3M melanoma -19.9% | MDA-MB-231 breast -40.1% | RXF 393 renal -22.8% | UACC-257 melanoma -36.6% | M14 melanoma 0.293%

O=C(Nc1cccc(-n2cc(-c3ccncc3)c(-c3ccc(Cl)c(O)c3)n2)c1)c1ccccc1
active: RXF 393 renal 0.59%
inactive: DU-145 prostate 56.9% | K-562 leukemia 60.7% | MALME-3M melanoma 53.1% | MDA-MB-231 breast 63.2% | SF-268 CNS 68.3% | SF-539 CNS 74.7% | UACC-257 melanoma 44.2% | M14 melanoma 54.9%

O=C1/C(=C/c2ccc(Cl)cc2)CN(Cc2cn(CCNc3ccnc4cc(Cl)ccc34)nn2)C/C1=C\c1ccc(Cl)cc1
active: DU-145 prostate -97.3% | K-562 leukemia -34.5% | MALME-3M melanoma -69.5% | MDA-MB-231 breast -43.2% | RXF 393 renal -94.5% | SF-268 CNS -78% | SF-539 CNS -97% | UACC-257 melanoma -92.1% | M14 melanoma -70.5%

Cc1ccc(-c2cc3nc(C(Cl)Cl)nc(-c4cccnc4)n3n2)cc1
inactive: SF-268 CNS 25.7% | SF-539 CNS 63% | UACC-257 melanoma 86% | M14 melanoma 61%
active: DU-145 prostate -22% | K-562 leukemia 9.52% | MALME-3M melanoma 5.51% | MDA-MB-231 breast 2.53% | SF-295 CNS 4.01%

N=C(N)c1ccc(-c2ccc(-c3cncc4ccccc34)s2)cc1F
active: DU-145 prostate -91% | K-562 leukemia -50.6% | MALME-3M melanoma -81% | MDA-MB-231 breast -85.2% | SF-268 CNS -74.4% | SF-295 CNS -95.1% | SF-539 CNS -97.7%
inactive: UACC-257 melanoma 111% | M14 melanoma 96.3%

COc1cc(/C=C/c2cc(/C=C/c3ccc(O)c(OC)c3)n(C(N)=O)n2)ccc1O
active: DU-145 prostate 2.11% | K-562 leukemia -23% | MALME-3M melanoma -4.94% | MDA-MB-231 breast 3.7% | SF-268 CNS -10.7% | SF-295 CNS 4.87% | SF-539 CNS -26.3% | UACC-257 melanoma 0.83% | M14 melanoma -66.2%

COc1cc(-c2ncn(/C=C\C(=O)OC(C)C)n2)cc(C(F)(F)F)c1
inactive: DU-145 prostate 15.7% | SF-295 CNS 61.3% | UACC-257 melanoma 60.3%
active: K-562 leukemia 3.62% | MALME-3M melanoma -1.62% | RXF 393 renal -41.1% | SF-268 CNS -1.06% | SF-539 CNS -36.8%

COc1ccc(-c2c(N)n[nH]c2-c2cc(OC)c3c(c2)OCCO3)cc1
inactive: DU-145 prostate 96.1% | K-562 leukemia 12.1% | MALME-3M melanoma 39.3% | MDA-MB-231 breast 87.7% | RXF 393 renal 74% | SF-268 CNS 79.9% | UACC-257 melanoma 88.1% | M14 melanoma 65.2%

COc1cc(-c2nn(-c3cccc(NC(=O)Nc4ccc(Cl)c(C(F)(F)F)c4)c3)cc2-c2ccncc2)ccc1Cl
active: K-562 leukemia 3.8% | MALME-3M melanoma -14.9% | MDA-MB-231 breast -52.4% | RXF 393 renal -27.8% | SF-539 CNS 6.56% | UACC-257 melanoma -37.6% | M14 melanoma -11.6%
inactive: DU-145 prostate 20.3% | SF-268 CNS 13.8%

O=[N+]([O-])c1cnc(Sc2ccncn2)s1
inactive: MDA-MB-231 breast 75.4% | SF-268 CNS 35.7% | SF-295 CNS 102% | SF-539 CNS 91.1%
active: DU-145 prostate -21.5% | K-562 leukemia -44.4% | MALME-3M melanoma -63.5% | UACC-257 melanoma -18.7% | M14 melanoma 6.85%

COc1ccc(/C=C2\CN(Cc3cn(CCNc4ccnc5cc(Cl)ccc45)nn3)C/C(=C\c3ccc(OC)c(OC)c3)C2=O)cc1OC
active: DU-145 prostate 0.0798% | K-562 leukemia 2.21% | MALME-3M melanoma -27.7% | MDA-MB-231 breast -0.28% | RXF 393 renal -52.1% | SF-268 CNS 9.6% | SF-539 CNS -12.5% | UACC-257 melanoma 5.32% | M14 melanoma 3.7%

COc1ccc(N=Cc2c(O)ccc3c2oc2cc(Cl)c(O)c(Cl)c23)cc1
inactive: DU-145 prostate 125% | K-562 leukemia 81.1% | MALME-3M melanoma 106% | MDA-MB-231 breast 107% | SF-268 CNS 105% | SF-295 CNS 115% | SF-539 CNS 96.7% | UACC-257 melanoma 76.5% | M14 melanoma 94.9%

COc1ccc2cc(-c3ccc(-c4ccc(C(=N)N)cc4)s3)ccc2c1
inactive: DU-145 prostate 61% | K-562 leukemia 40% | MALME-3M melanoma 104% | MDA-MB-231 breast 100% | SF-268 CNS 94.6% | SF-295 CNS 101% | SF-539 CNS 98.9% | UACC-257 melanoma 104% | M14 melanoma 97.6%

COc1cc(-c2nn(-c3cccc(NC(=O)c4ccc(N5CCOCC5)c(C(F)(F)F)c4)c3)cc2-c2ccncc2)ccc1Cl
active: K-562 leukemia 1.22% | MDA-MB-231 breast -25.2% | RXF 393 renal -45.2% | SF-539 CNS -68.9% | M14 melanoma 1.42%
inactive: DU-145 prostate 10.9% | MALME-3M melanoma 36.2% | SF-268 CNS 22.5% | UACC-257 melanoma 24.3%

COc1ccc(N2CCN(Cc3cc(C(=O)/C=C/c4c[nH]c5ccccc45)ccc3O)CC2)cc1
inactive: DU-145 prostate 114% | K-562 leukemia 101% | MALME-3M melanoma 95.6% | MDA-MB-231 breast 103% | RXF 393 renal 104% | SF-268 CNS 101% | SF-539 CNS 96.6% | UACC-257 melanoma 102% | M14 melanoma 102%

CCC(=O)OC1=CN2C(=NC(c3ccc(N)cc3)=CC2c2cc(OC)c(OC)c(OC)c2)S1 (stereo not drawn)
inactive: MALME-3M melanoma 63.7% | MDA-MB-231 breast 67.1% | RXF 393 renal 35.1% | SF-268 CNS 60.8% | SF-539 CNS 43.8% | UACC-257 melanoma 37.1% | M14 melanoma 52.5%
active: DU-145 prostate -16.6% | K-562 leukemia 6.1%

Nc1cc2c(cc1C(=O)c1cccc(F)c1)OCCO2
inactive: DU-145 prostate 109% | MALME-3M melanoma 109% | MDA-MB-231 breast 102% | RXF 393 renal 104% | SF-268 CNS 98.4% | SF-295 CNS 94.5% | SF-539 CNS 103% | UACC-257 melanoma 93.4% | M14 melanoma 107%

CC(O)CN1CCCCC1 (stereo not drawn)
inactive: DU-145 prostate 117% | MALME-3M melanoma 112% | MDA-MB-231 breast 105% | RXF 393 renal 108% | SF-268 CNS 101% | SF-295 CNS 104% | SF-539 CNS 111% | UACC-257 melanoma 104% | M14 melanoma 105%

Cc1ccc(CSC(=N)N)cc1C
inactive: DU-145 prostate 108% | MALME-3M melanoma 111% | MDA-MB-231 breast 99.2% | RXF 393 renal 103% | SF-268 CNS 104% | SF-295 CNS 111% | SF-539 CNS 114% | UACC-257 melanoma 119% | M14 melanoma 105%

O=S1(=O)CCC(N(/N=C/c2ccco2)c2ccccc2)C1 (stereo not drawn)
inactive: DU-145 prostate 111% | K-562 leukemia 123% | MDA-MB-231 breast 112% | RXF 393 renal 109% | SF-268 CNS 102% | SF-539 CNS 98.1% | UACC-257 melanoma 95.1% | M14 melanoma 100%

CC(=O)Nc1nc(N)nc(NC(C)=O)c1N=O
inactive: DU-145 prostate 107% | K-562 leukemia 124% | MDA-MB-231 breast 114% | RXF 393 renal 135% | SF-268 CNS 98.7% | SF-539 CNS 105% | UACC-257 melanoma 113%

COc1ccc(/C(C#N)=C/c2cc(OC)c(OC)c(OC)c2)cc1
inactive: DU-145 prostate 82.7% | K-562 leukemia 19% | MDA-MB-231 breast 58.1% | RXF 393 renal 56.7% | SF-268 CNS 61.9% | SF-539 CNS 23.1% | UACC-257 melanoma 52.8% | M14 melanoma 17.2%
